Source: PubChem
D1 agonist = Allosteric Agonists of the Human D1 Dopamine Receptor: qHTS. HEK293 T-REx D1 cells, calcium flux, agonist mode. activation, % at 2 µM. AID 504660, 2011. D(1A) dopamine receptor (Homo sapiens), P21728. 360,000 compounds, 1% hits
Target sequence (P21728 whole entry, looked up): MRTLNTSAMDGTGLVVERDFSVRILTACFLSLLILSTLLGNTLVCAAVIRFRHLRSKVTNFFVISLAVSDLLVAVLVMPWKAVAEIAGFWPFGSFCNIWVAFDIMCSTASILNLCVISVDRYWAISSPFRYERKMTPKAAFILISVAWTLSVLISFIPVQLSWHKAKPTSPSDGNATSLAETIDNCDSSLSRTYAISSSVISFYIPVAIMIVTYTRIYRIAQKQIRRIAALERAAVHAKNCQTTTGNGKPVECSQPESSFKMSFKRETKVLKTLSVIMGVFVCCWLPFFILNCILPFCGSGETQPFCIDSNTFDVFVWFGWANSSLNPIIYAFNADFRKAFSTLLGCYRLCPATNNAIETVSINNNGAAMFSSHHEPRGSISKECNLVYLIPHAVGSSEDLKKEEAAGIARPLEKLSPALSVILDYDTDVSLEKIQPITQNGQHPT
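Tetracycline-induced HEK293 TREx D1 cells, force-coupled to calcium signalling, were dye-loaded with a no-wash calcium kit. Compound was pin-added after a 10 s baseline. Fluorescence was read kinetically at 1 cycle/s for 180 s, with calcium rises flagged as agonism.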
TRHR ag = qHTS for Small Molecule Agonists and Allosteric Enhancers of Human TRH Receptor: Primary Screen for Agonists | activation, % at 2 µM | Thyrotropin-releasing hormone receptor (Homo sapiens), P34981 | 360,000 compounds, 0.18% hits | TRHR cells, calcium flux fluo-8, FDSS agonist mode | AID 493084, 2011
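Fluo-8-loaded TRHR cells; 10 s baseline, compound added, kinetic Ca2+ fluorescence read 1/s, agonist mode.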
D1 antag = Antagonist of Human D 1 Dopamine Receptor: qHTS; HEK293 TREx D1 cells, calcium flux, dopamine EC80; stronger effect = lower value; AID 504652, 2011; activity change, negative = inhibition, % at 10 µM; D(1A) dopamine receptor (Homo sapiens), P21728; 360,000 compounds, 3.2% hits; in the data active = activity change below about -30%
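Inducible Hek293 Trex D1 cells (tetracycline, overnight, 30 C). Calcium dye 30–90 min RT. Antagonist mode: EC80 dopamine added after 180 s compound read.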
TRHR PAM = qHTS for Small Molecule Agonists and Allosteric Enhancers of Human TRH Receptor: Primary Screen for Enhancers. AID 493056, 2011. TRHR cells, fluo-8 calcium fluorescence, EC20 TRH enhancement. enhancement, % at 2 µM. 360,000 compounds, 0.66% hits. Thyrotropin-releasing hormone receptor (Homo sapiens), P34981; in the data active = enhancement above about 30%
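Enhancer read-out: after compound pinning and an initial kinetic agonist-mode read, an EC20 of TRH (10 nM final) was injected and fluo-8 calcium signal (Ex 480/Em 530) followed at 1 s/cycle for 100 cycles in TRHR-expressing cells.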
D1 PAM = Potentiators of Human D1 Dopamine Receptor: qHTS | HEK293 TREx D1 cells, calcium flux, dopamine EC20 potentiation | potentiation, % at 10 µM | 360,000 compounds, 0.036% hits; in the data active = potentiation above about 30%
Hits are given with their value. The list is not random: actives were taken first. Their share in the collection is about 4.6%. Cut-off read from the data, not from the text of the source, unless noted: active = activation above about 30%; inactive = the rest.

Results for Cc1ccccc1CN1CCN(C(=O)c2ccco2)CC1 ?
D1 agonist: inactive; TRHR ag: inactive; D1 antag: inactive; TRHR PAM: inactive; D1 PAM: inactive

What do the screens show for `CCc1cccc(OCCCn2ccnc2)c1`?
D1 agonist: inactive; TRHR ag: inactive; D1 antag: -32; TRHR PAM: inactive; D1 PAM: inactive

How did CN(C)CCN(C(=O)c1ccco1)c1nc2c(F)cc(F)cc2s1 do in these assays?
D1 agonist: inactive; TRHR ag: inactive; D1 antag: inactive; TRHR PAM: inactive; D1 PAM: inactive

How did CN(CC(=O)Nc1ccc(F)cc1)C(=O)Cn1c(=O)oc2ccccc21 do in these assays?
D1 agonist: inactive; TRHR ag: inactive; D1 antag: inactive; TRHR PAM: inactive; D1 PAM: inactive

How did COc1ccccc1N1CCN(C(=O)Cc2c(C(=O)O)c(C)cn2C)CC1 do in these assays?
D1 agonist: inactive; TRHR ag: inactive; D1 antag: inactive; TRHR PAM: inactive; D1 PAM: inactive

How did O=C(N/N=C/c1ccc(O)cc1)c1csc2ccccc12 do in these assays?
D1 agonist: inactive; TRHR ag: inactive; D1 antag: -57; TRHR PAM: inactive; D1 PAM: inactive

What do the screens show for `Cc1noc(C)c1CSCC(=O)N(C)CC(=O)Nc1ccccc1Br`?
D1 agonist: inactive; TRHR ag: inactive; D1 antag: -47; TRHR PAM: inactive; D1 PAM: inactive

How did CCN(C(=O)CSc1nc2cc(S(=O)(=O)N(CC)CC)ccc2n1CC)C1CCS(=O)(=O)C1 (stereo not drawn) do in these assays?
D1 agonist: inactive; TRHR ag: inactive; D1 antag: inactive; TRHR PAM: inactive; D1 PAM: inactive

What do the screens show for `COc1cccc(-n2cc(C(=O)NCCc3ccc(C)cc3)c3ccccc3c2=O)c1`?
D1 agonist: inactive; TRHR ag: inactive; D1 antag: -48; TRHR PAM: inactive; D1 PAM: inactive

What do the screens show for `Cc1cccc(N2CCN(Cc3nc(-c4ccccc4Cl)oc3C)CC2)n1`?
D1 agonist: inactive; TRHR ag: inactive; D1 antag: -31; TRHR PAM: inactive; D1 PAM: inactive

How did CCc1ccc(-c2cc(C)no2)cc1S(=O)(=O)Nc1ccc(Cl)cc1 do in these assays?
D1 agonist: inactive; TRHR ag: inactive; D1 antag: inactive; TRHR PAM: inactive; D1 PAM: inactive

Results for NS(=O)(=O)Nc1c(Br)cc(Br)c2cccnc12 ?
D1 agonist: inactive; TRHR ag: inactive; D1 antag: inactive; TRHR PAM: inactive; D1 PAM: inactive

Results for CCCCC(CC)CNC(=O)CN1C(=O)CSc2ccc(S(=O)(=O)N3CCOCC3)cc21 (stereo not drawn) ?
D1 agonist: inactive; TRHR ag: inactive; D1 antag: inactive; TRHR PAM: inactive; D1 PAM: inactive

What do the screens show for `C=CCSc1ncc(CO)n1Cc1ccccc1`?
D1 agonist: inactive; TRHR ag: inactive; D1 antag: -50.2; TRHR PAM: inactive; D1 PAM: inactive

Results for COc1ccc(C)cc1Nc1nc2c(S(=O)(=O)c3cc(C)ccc3C)nnn2c2ccsc12 ?
D1 agonist: inactive; TRHR ag: inactive; D1 antag: inactive; TRHR PAM: inactive; D1 PAM: inactive

What do the screens show for `COc1ccc(CCNC(=O)C(C)n2nc(C)c3sc4ccccc4c3c2=O)c(OC)c1` (stereo not drawn)?
D1 agonist: inactive; TRHR ag: inactive; D1 antag: inactive; TRHR PAM: inactive; D1 PAM: inactive

What do the screens show for `CCOCCCNC(=O)C1CCCN(c2ncnc3onc(C)c23)C1` (stereo not drawn)?
D1 agonist: inactive; TRHR ag: inactive; D1 antag: inactive; TRHR PAM: inactive; D1 PAM: inactive

Results for O=C(Cn1c(=O)oc2ccccc21)NCc1ccccc1Cl ?
D1 agonist: inactive; TRHR ag: inactive; D1 antag: inactive; TRHR PAM: inactive; D1 PAM: inactive

What do the screens show for `Cc1ccc(-c2cn3cccnc3n2)cc1`?
D1 agonist: inactive; TRHR ag: inactive; D1 antag: inactive; TRHR PAM: inactive; D1 PAM: inactive

What do the screens show for `Cc1nc2c(-c3ccc(F)cc3)c(C)nn2c(C)c1CCC(=O)NCc1cccc(Cl)c1`?
D1 agonist: inactive; TRHR ag: inactive; D1 antag: -39; TRHR PAM: inactive; D1 PAM: inactive

How did Cc1ccc(C2=NN(S(C)(=O)=O)C(c3cccs3)C2)cc1 (stereo not drawn) do in these assays?
D1 agonist: inactive; TRHR ag: inactive; D1 antag: -48.4; TRHR PAM: inactive; D1 PAM: inactive

What do the screens show for `CCN1CCc2c(sc(NC(=O)c3ccc(S(=O)(=O)N(CC)c4ccccc4)cc3)c2C(N)=O)C1`?
D1 agonist: 148; TRHR ag: 74; D1 antag: inactive; TRHR PAM: inactive; D1 PAM: inactive

How did COc1cccc(NC(=O)COC(=O)Cn2c(C)csc2=O)c1 do in these assays?
D1 agonist: inactive; TRHR ag: inactive; D1 antag: -93.8; TRHR PAM: inactive

What do the screens show for `CCOC(=O)c1sc(=S)n(Cc2ccccc2)c1C`?
D1 agonist: inactive; TRHR ag: inactive; D1 antag: -31; TRHR PAM: inactive; D1 PAM: inactive

What do the screens show for `CCC(=O)NC(c1ccco1)c1cc([N+](=O)[O-])c2cccnc2c1O` (stereo not drawn)?
D1 agonist: inactive; TRHR ag: inactive; D1 antag: inactive; TRHR PAM: inactive; D1 PAM: inactive

Results for COc1ccc(NC(=O)c2sc3nc(Cc4ccccc4)cc(C(F)(F)F)c3c2N)cc1OC ?
D1 agonist: inactive; TRHR ag: inactive; D1 antag: inactive; TRHR PAM: 31.9; D1 PAM: inactive

How did CCCc1cc(N2CCN(c3ccccc3)CC2)n2cnnc2n1 do in these assays?
D1 agonist: inactive; TRHR ag: inactive; D1 antag: inactive; TRHR PAM: inactive; D1 PAM: inactive

What do the screens show for `COc1ccc(S(=O)(=O)N2CCC(C(=O)N[C@@H](C)C(=O)NCc3ccc(F)cc3)CC2)cc1`?
D1 agonist: inactive; TRHR ag: inactive; D1 antag: -35; TRHR PAM: inactive; D1 PAM: inactive

Results for CC(=O)OCCn1c(C)[n+](CCOC(C)=O)c2cc(Cl)c(Cl)cc21 ?
D1 agonist: inactive; TRHR ag: inactive; D1 antag: inactive; TRHR PAM: inactive; D1 PAM: inactive

How did COc1ccccc1-c1nnc(C2CCN(S(=O)(=O)c3ccc([N+](=O)[O-])cc3)CC2)o1 do in these assays?
D1 agonist: 37; TRHR ag: inactive; D1 antag: inactive; TRHR PAM: inactive; D1 PAM: inactive
